Targets with a hit are over-represented here; the source holds about 8,800 in all. About 0.5% of all pairs of compound and target were hits.
compound: CC1=C2C(=CC=C1)N=C(N(C2=O)C3=CC=CC=C3C)CN4C=NC5=C(N=CN=C54)N; test: log2 fold change, soluble protein after heating vs DMSO (PISA); higher = thermal stabilisation; K562 lysate, 10 uM; active = over 0.2 and 3.5 SD of the protein, either way, in both replicates (recomputed)
Outline: (§1)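 K562 pellets were dounce-homogenised in PBS pH 7.4 containing 1 mM MgCl2, and the crude extract, at 1 mg/mL protein, was exposed to 10 μM compound for 30 min. Aliquots were heated for 3 min across 48°C-58°C, pooled, brought to 0.5% NP-40 at 4°C and spun at 21,000xg for 90 min, with the supernatant taken as soluble protein. TMTpro 16plex LC-MS/MS with equalised channel sums quantified that protein. Values are log-two fold changes in thermal stability relative to solvent controls, taken from duplicates.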

Sequence of UniProt O75970 (O75970 whole entry, looked up): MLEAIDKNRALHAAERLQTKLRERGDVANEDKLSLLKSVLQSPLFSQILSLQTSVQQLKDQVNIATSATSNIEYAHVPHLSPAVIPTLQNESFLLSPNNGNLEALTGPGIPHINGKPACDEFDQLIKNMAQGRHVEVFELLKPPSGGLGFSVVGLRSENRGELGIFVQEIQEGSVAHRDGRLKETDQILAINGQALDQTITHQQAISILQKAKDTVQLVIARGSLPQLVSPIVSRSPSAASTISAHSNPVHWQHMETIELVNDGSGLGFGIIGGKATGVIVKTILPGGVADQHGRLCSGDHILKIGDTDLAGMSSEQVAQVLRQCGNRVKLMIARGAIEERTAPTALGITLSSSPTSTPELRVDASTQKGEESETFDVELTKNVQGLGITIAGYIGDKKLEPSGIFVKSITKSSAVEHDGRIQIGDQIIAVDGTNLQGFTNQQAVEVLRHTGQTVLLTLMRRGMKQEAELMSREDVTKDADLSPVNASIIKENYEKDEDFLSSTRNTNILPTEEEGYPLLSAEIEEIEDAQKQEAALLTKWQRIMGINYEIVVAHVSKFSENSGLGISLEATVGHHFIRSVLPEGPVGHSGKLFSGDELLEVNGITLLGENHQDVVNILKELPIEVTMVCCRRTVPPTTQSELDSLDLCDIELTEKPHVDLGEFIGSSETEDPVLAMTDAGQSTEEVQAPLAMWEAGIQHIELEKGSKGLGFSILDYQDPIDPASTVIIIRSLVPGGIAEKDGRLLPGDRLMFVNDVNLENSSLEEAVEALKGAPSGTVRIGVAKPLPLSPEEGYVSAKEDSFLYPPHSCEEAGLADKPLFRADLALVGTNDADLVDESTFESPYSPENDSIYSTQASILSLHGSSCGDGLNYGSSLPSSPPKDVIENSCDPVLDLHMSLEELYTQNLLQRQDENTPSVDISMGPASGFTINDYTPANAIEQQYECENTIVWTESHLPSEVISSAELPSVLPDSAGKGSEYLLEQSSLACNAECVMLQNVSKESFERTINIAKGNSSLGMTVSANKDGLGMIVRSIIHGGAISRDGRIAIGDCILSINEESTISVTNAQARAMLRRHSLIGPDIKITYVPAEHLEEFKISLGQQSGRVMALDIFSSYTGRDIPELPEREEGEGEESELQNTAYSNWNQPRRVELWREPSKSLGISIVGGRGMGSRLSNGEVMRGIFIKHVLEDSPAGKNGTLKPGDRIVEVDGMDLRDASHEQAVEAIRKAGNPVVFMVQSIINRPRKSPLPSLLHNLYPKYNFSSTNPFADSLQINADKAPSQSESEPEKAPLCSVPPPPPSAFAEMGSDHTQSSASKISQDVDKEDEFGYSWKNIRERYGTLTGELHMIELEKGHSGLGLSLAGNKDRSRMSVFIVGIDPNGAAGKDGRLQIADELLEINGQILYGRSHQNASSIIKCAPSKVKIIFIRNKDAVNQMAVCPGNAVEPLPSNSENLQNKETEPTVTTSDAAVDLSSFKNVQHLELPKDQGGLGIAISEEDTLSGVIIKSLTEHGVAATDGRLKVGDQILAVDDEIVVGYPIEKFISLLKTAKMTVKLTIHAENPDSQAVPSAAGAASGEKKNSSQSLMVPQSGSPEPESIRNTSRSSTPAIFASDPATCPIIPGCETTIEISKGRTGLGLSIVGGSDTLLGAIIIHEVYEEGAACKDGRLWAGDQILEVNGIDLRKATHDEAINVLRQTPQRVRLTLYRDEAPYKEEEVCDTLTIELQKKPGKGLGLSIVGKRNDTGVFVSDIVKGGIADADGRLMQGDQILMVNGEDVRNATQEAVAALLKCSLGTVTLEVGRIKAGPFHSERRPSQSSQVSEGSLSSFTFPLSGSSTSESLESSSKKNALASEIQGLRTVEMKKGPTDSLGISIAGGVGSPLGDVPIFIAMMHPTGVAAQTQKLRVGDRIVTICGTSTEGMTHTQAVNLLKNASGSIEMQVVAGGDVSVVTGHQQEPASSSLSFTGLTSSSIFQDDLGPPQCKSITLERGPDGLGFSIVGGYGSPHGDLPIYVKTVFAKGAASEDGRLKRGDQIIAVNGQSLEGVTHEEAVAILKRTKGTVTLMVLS
Sequence of UniProt P01116 (P01116 whole entry, looked up): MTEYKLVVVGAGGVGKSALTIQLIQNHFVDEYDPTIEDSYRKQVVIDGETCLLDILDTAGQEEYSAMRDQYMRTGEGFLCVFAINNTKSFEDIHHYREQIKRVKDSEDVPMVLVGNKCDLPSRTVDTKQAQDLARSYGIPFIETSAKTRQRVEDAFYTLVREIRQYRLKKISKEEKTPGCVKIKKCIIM
Sequence of UniProt Q96IZ6 (Q96IZ6 whole entry, looked up): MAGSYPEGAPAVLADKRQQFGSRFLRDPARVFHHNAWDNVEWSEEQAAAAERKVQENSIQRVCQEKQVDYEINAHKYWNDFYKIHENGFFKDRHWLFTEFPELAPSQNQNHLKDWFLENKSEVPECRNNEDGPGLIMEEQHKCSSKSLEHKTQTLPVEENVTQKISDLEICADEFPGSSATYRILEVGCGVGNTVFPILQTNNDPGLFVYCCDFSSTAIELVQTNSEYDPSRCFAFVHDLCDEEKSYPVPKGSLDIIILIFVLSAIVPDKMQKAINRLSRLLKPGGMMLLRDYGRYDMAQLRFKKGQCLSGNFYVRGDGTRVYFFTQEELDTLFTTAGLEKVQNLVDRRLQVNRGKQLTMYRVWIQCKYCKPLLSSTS
Sequence of UniProt P83369 (P83369 whole entry, looked up): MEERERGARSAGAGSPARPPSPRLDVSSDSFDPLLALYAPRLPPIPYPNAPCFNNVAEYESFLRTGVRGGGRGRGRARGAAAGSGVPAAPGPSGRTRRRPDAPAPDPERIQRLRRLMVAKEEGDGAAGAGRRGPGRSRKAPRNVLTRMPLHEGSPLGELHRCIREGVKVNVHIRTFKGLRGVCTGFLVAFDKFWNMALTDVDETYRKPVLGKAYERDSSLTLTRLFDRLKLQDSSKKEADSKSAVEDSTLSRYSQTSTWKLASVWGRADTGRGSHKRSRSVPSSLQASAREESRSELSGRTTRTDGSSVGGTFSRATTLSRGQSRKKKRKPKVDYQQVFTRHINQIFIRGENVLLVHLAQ
Sequence of UniProt P52732 (P52732 whole entry, looked up): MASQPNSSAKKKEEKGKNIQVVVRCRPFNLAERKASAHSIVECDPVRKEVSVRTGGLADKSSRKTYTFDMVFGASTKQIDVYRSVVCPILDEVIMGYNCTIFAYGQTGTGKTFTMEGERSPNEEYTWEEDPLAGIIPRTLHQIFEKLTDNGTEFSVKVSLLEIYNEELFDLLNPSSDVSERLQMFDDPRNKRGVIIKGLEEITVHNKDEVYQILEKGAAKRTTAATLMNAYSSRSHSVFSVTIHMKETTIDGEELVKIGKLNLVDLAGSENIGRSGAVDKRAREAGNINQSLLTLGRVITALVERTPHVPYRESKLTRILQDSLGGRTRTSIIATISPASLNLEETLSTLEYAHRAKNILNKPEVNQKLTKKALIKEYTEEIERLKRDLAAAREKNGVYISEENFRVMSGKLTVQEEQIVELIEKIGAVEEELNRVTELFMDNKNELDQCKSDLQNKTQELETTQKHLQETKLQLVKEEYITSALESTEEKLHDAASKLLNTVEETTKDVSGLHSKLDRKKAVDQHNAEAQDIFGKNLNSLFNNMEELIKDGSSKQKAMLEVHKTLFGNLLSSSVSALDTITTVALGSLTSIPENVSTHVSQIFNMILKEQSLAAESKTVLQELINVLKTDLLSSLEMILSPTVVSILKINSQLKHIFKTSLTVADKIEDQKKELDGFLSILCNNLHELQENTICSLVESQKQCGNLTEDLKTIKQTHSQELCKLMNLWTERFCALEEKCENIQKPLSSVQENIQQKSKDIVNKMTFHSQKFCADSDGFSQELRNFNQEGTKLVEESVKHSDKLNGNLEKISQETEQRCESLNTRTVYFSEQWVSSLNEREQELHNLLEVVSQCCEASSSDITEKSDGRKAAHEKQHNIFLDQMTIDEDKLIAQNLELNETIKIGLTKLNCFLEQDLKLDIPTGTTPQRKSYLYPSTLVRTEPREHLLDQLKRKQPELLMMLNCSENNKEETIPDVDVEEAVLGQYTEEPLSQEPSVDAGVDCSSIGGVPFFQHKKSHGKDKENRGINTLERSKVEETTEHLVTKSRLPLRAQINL
Sequence of UniProt Q9UFC0 (Q9UFC0 whole entry, looked up): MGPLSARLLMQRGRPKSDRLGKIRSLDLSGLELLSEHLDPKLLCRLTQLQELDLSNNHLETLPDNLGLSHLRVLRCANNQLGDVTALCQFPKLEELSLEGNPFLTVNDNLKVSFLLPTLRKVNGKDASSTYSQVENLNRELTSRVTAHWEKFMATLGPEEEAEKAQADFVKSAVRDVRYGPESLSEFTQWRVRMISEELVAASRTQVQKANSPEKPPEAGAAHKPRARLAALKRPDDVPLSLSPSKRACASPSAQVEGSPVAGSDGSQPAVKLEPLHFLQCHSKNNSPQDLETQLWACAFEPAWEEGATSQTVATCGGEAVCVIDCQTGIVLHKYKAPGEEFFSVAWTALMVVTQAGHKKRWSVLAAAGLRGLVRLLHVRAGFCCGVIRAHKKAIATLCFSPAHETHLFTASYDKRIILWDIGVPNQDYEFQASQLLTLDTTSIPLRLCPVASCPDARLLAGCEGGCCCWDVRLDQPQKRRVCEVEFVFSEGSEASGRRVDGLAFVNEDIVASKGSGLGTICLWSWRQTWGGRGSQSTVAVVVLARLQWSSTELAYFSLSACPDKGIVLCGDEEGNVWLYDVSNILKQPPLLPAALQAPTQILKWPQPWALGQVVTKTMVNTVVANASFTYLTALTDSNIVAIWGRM
Sequence of UniProt Q9NWR8 (Q9NWR8 whole entry, looked up): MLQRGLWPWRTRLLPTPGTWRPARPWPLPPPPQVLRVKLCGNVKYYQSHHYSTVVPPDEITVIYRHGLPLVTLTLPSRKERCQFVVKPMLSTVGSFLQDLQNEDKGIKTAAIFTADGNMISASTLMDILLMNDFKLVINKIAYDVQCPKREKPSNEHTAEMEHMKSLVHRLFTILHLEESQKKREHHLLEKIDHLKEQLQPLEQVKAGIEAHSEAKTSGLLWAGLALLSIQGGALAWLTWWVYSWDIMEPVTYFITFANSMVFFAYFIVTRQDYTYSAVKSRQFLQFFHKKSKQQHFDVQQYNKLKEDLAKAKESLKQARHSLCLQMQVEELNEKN

Row | Target | log2 fold change
1 | LGALS3BP (UniProt Q08380) | 0.159 (inactive)
2 | KIF3C (UniProt O14782) | 0.683 (inactive)
3 | MEX3A (UniProt A1L020) | 0.15 (inactive)
4 | KIF11 (UniProt P52732) | 0.006 (inactive)
5 | LRWD1 (UniProt Q9UFC0) | -0.012 (inactive)
6 | LSM11 (UniProt P83369) | 0.285 (inactive)
7 | MAP3K6 (UniProt O95382) | 0.012 (inactive)
8 | METTL2A (UniProt Q96IZ6) | 0.046 (inactive)
9 | LY6E (UniProt Q16553) | -0.075 (inactive)
10 | MDM1 (UniProt Q8TC05) | 0.018 (inactive)
11 | LRIF1 (UniProt Q5T3J3) | -0.072 (inactive)
12 | KRAS (UniProt P01116) | 0.088 (inactive)
13 | LRRIQ1 (UniProt Q96JM4) | -0.002 (inactive)
14 | MDM2 isoform 11 (UniProt Q00987) | -0.007 (inactive)
15 | LRRC9 (UniProt Q6ZRR7) | 0.008 (inactive)
16 | MPDZ (UniProt O75970) | -0.024 (inactive)
17 | LRP1 (UniProt Q07954) | 0.125 (inactive)
18 | LRPPRC (UniProt H7C3W8) | 0.219 (inactive)

compound: Cc1sc2c(c1C)C(c1ccc(Cl)cc1)=N[C@@H](CC(=O)OC(C)(C)C)c1nnc(C)n1-2; test: as above
Outline: as §1

Row | Target | log2 fold change
19 | MED25 isoform 3 (UniProt Q71SY5) | 0.01 (inactive)
20 | LGALS3BP (UniProt Q08380) | -0.152 (inactive)
21 | KIF3C (UniProt O14782) | -0.059 (inactive)
22 | MEX3A (UniProt A1L020) | -0.073 (inactive)
23 | KIF11 (UniProt P52732) | -0.002 (inactive)
24 | MCUB (UniProt Q9NWR8) | 0.044 (inactive)
25 | MAN2B2 (UniProt Q9Y2E5) | -0.007 (inactive)
26 | LRWD1 (UniProt Q9UFC0) | 0.023 (inactive)
27 | MRPL30 isoform 2 (UniProt Q8TCC3) | -0.102 (inactive)
28 | LSM11 (UniProt P83369) | -0.045 (inactive)
29 | MRPL27 (UniProt Q9P0M9) | -0.048 (inactive)
30 | MRC2 (UniProt Q9UBG0) | 0.209 (inactive)
31 | MAPKAP1 (UniProt Q9BPZ7) | -0.048 (inactive)
32 | METTL2A (UniProt Q96IZ6) | 0 (inactive)
33 | LYN isoform 2 (UniProt P07948) | 0.043 (inactive)
34 | KRAS isoform 2 (UniProt P01116) | -0.006 (inactive)
35 | KIF18B (UniProt Q86Y91) | -0.083 (inactive)
36 | MDM1 (UniProt Q8TC05) | -0.116 (inactive)
37 | MAP4K4 isoform 6 (UniProt O95819) | -0.163 (inactive)
38 | LRIF1 (UniProt Q5T3J3) | 0.048 (inactive)
39 | KRAS (UniProt P01116) | 0.016 (inactive)
40 | KMT2B (UniProt Q9UMN6) | -0.012 (inactive)
41 | MEGF8 (UniProt Q7Z7M0) | 0.116 (inactive)
42 | MED28 (UniProt Q9H204) | -0.032 (inactive)
43 | KIF21A (UniProt H0YI78) | 0.106 (inactive)
44 | MME (UniProt P08473) | 0.232 (inactive)
45 | MPDZ (UniProt O75970) | -0.159 (inactive)
46 | METTL21A (UniProt Q8WXB1) | -0.068 (inactive)

compound: c1ccc([C@@H]2C[C@H]2NC2CCNCC2)cc1; test: as above
Outline: as §1

Row | Target | log2 fold change
47 | MED25 isoform 3 (UniProt Q71SY5) | 0.052 (inactive)
48 | LGALS3BP (UniProt Q08380) | -0.071 (inactive)
49 | KIF2A isoform 2 (UniProt O00139) | 0.326 (inactive)
50 | KIF3C (UniProt O14782) | 0.022 (inactive)
51 | KIF11 (UniProt P52732) | 0 (inactive)
52 | MCUB (UniProt Q9NWR8) | 0.205 (inactive)
53 | MAN2B2 (UniProt Q9Y2E5) | 0.255 (inactive)
54 | LRWD1 (UniProt Q9UFC0) | 0.039 (inactive)
55 | MRPL30 isoform 2 (UniProt Q8TCC3) | 0.476 (inactive)
56 | LSM11 (UniProt P83369) | -0.089 (inactive)
57 | MRPL27 (UniProt Q9P0M9) | 0.208 (inactive)
58 | MRC2 (UniProt Q9UBG0) | -0.084 (inactive)
59 | METTL2A (UniProt Q96IZ6) | 0.106 (inactive)
60 | LYN isoform 2 (UniProt P07948) | 0.102 (inactive)
61 | LY6E (UniProt Q16553) | -0.815 (inactive)
62 | MRPL22 (UniProt Q9NWU5) | 0.019 (inactive)
63 | MDM1 (UniProt Q8TC05) | -0.866 (active)
64 | LRIF1 (UniProt Q5T3J3) | -0.071 (inactive)
65 | KRAS (UniProt P01116) | -0.092 (inactive)
66 | MAPK7 (UniProt Q13164) | 0.042 (inactive)
67 | MEGF8 (UniProt Q7Z7M0) | 0.1 (inactive)
68 | MED28 (UniProt Q9H204) | 0.018 (inactive)
69 | MDM2 isoform 11 (UniProt Q00987) | -0.158 (inactive)
70 | MME (UniProt P08473) | -0.001 (inactive)
71 | LRRC9 (UniProt Q6ZRR7) | 0.209 (inactive)
72 | MPDZ (UniProt O75970) | -0.09 (inactive)
73 | METTL21A (UniProt Q8WXB1) | 0 (inactive)
74 | LEPROT (UniProt O15243) | -0.161 (inactive)

From the supplement of paper PMC10849652
